SMILES strings stand for the structures. Compounds without any hit were thinned out: in the full panel of roughly 79,000, 15% have a hit. Unmarked numbers belong to inactive results. The source made the active and inactive calls. Rule as the data show it: active = growth inhibition above about 70%; inactive = the rest.

The nature of one test: NCI Yeast Anticancer Drug Screen. Data for the sgs1 strain (AID 173).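 Also: 0% = growth of vehicle-only control cultures.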 The conditions noted are these: S. cerevisiae sgs1 mutant, at 3.7 µM, hits give high values. An outline of the steps: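 Inhibition of yeast growth served as the measure. The mutant strain was treated with each compound, and growth was normalised to cultures receiving vehicle alone.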
Turning to `C/C(=N\NC(=S)SCc1ccccc1)c1ccccn1`, the growth inhibition was 46%.
Turning to `CC[C@@]1(O)C(=O)OCc2c1cc1n(c2=O)Cc2cc3c(N)cccc3nc2-1`, the growth inhibition is -2%.
For `CN(C)c1ccc(Sc2ccc3nc(N)nc(N)c3c2)cc1`, the growth inhibition was 21%.
For `CC(=O)OCCOCNC(=S)N/N=C(\C)c1cnccn1`, the growth inhibition is -15%.
Turning to `COc1ccc(C2c3cc4c(cc3OC(C)(O)C2C)OCO4)c(OC)c1` (stereo not given), the growth inhibition is 2%.
Turning to `COc1ccc(Br)c(C(=O)Sc2nnnn2-c2cccc(Cl)c2)c1`, the growth inhibition was 2%.
As to `O=C(NNc1ccnc2cc(Cl)ccc12)/C(=C\c1ccccc1Cl)NC(=O)c1ccccc1`, the growth inhibition is 6%.
Regarding `CSC(=S)Nc1cccc(C)n1`, the growth inhibition is -49%.
For `O=C(/C=C\c1ccc(Cl)cc1Cl)c1cccs1`, the growth inhibition was 1%.
The same measure, in the same setting: next, `COc1ccc(-c2cn(-c3ccc(I)cc3)c3ncnc(N)c23)cc1`: -5%; `COc1cc(/C=C2\CCc3ccccc3C2=O)cc(OC)c1OC`: 17%.
The same measure, in the same setting: next, `CC(C)/C(Cl)=N\OC(=O)Nc1cccc(Cl)c1`: 1%; `CC1(C)[C@@H]2CC[C@]1(C)[C@H](OC(=O)CSC#N)C2`: 23%.
Same read-out and setting: next, `NNC(=O)CCc1ccc2ccc3ccccc3c2c1`: 8%.
Regarding `COc1ccc(/C(C)=N/OC(=O)c2c(-c3ccccc3Cl)noc2C)cc1CN1CCOCC1`, the growth inhibition was -29%.
`C=CC(C)(O)CCC1C(=C)C(O)CC2C(C)(C)CCCC12C` (stereo not given): the growth inhibition is 23%.
The same measure, in the same setting: then `S=C(Nc1ccc(Cl)c(Cl)c1)SCc1ccc2c(c1)OCO2`, with 38%; and `COc1cc(C2C3=C(COC3=O)Oc3cc4c(cc32)OCO4)ccc1O` (stereo not given), with -6%.
Consider `S=C(Nc1ccc(Cl)cc1)SC1CCCCC1`, for which the growth inhibition is 2%.
Same read-out and setting: then `COC1=CC(=O)C2C(C1=O)C(c1ccc(Cl)cc1)[C@@H]2C` (stereo not given in full), with 48%; and `c1ccc(-c2nc3cccnc3s2)cc1`, with -3%.
The same measure, in the same setting: then `COc1ccc(/C=C2\SC(=S)N(/C=C/c3nc4ccccc4[nH]c3=O)C2=O)cc1OC`, with 14%; and `CCCN(CCC)CC(O)c1cc(-c2ccc(Cl)cc2)nc2c(C)c(Cl)ccc12` (stereo not given), with 3%.
For `O=C(Nc1ccccc1)OCCc1ccc(Cl)c(Cl)c1`, the growth inhibition is -9%.
`CC(O)C(O)C(O)C(/C=N\Nc1ccccc1)=N/Nc1ccccc1` (stereo not given): the growth inhibition was 10%.
As for `C#CCCCc1ccccc1`, the growth inhibition is -61%.
Turning to `CC(=O)Cc1ccc[cH-]1.[Fe+2].c1cc[cH-]c1`, the growth inhibition was 0%.
`Cc1cc(I)ccc1N`: the growth inhibition was 5%.
Turning to `FC(F)(F)c1cc(NC(=S)N2c3ccccc3-n3cccc3C2c2cccnc2)cc(C(F)(F)F)c1` (stereo not given), the growth inhibition was -3%.
With `CC(C)(CN1CCCCC1)C(=O)CC(SCCS(=O)(=O)O)c1ccc(Br)cc1` (stereo not given), the growth inhibition is 11%.
Same read-out and setting: next, `C[Si](C)(C)CNC(=O)OCc1ccccc1`: -1%; `CC(C(=O)N1C(=O)N(C(=O)[C@H](C)C(O)c2ccccc2)[C@H](c2ccccc2)[C@H]1c1ccccc1)[C@@H](O)c1ccccc1` (stereo not given in full): 2%.
For `Oc1cccc2c(Cl)ccnc12`, the growth inhibition was 99% (active).
`O=C1C=CC(=C(c2ccccc2)c2ccccc2)c2ccccc21`: the growth inhibition is -25%.
Still for that read-out and setting: then `S=C(S)NN1CCOCC1`, with 47%.

Still in this test, the particulars now being: S. cerevisiae sgs1 mutant, at 11.0 µM, hits give high values.
In the case of `C/C(=N\NC(=S)SCc1ccccc1)c1ccccn1`, the growth inhibition is 78% (active).
Still for that read-out and setting: then `CC[C@@]1(O)C(=O)OCc2c1cc1n(c2=O)Cc2cc3c(N)cccc3nc2-1`, with 5%; and `CN(C)c1ccc(Sc2ccc3nc(N)nc(N)c3c2)cc1`, with 24%; and `CC(=O)OCCOCNC(=S)N/N=C(\C)c1cnccn1`, with 0%.
`COc1ccc(C2c3cc4c(cc3OC(C)(O)C2C)OCO4)c(OC)c1` (stereo not given): the growth inhibition is 4%.
The same measure, in the same setting: next, `COc1ccc(Br)c(C(=O)Sc2nnnn2-c2cccc(Cl)c2)c1`: 11%; `O=C(NNc1ccnc2cc(Cl)ccc12)/C(=C\c1ccccc1Cl)NC(=O)c1ccccc1`: 13%.
On the same count and under the same terms, then `CSC(=S)Nc1cccc(C)n1`, with -32%; and `O=C(/C=C\c1ccc(Cl)cc1Cl)c1cccs1`, with 12%.
The same measure, in the same setting: next, `COc1ccc(-c2cn(-c3ccc(I)cc3)c3ncnc(N)c23)cc1`: -3%; `COc1cc(/C=C2\CCc3ccccc3C2=O)cc(OC)c1OC`: 24%.
`CC(C)/C(Cl)=N\OC(=O)Nc1cccc(Cl)c1`: the growth inhibition was 2%.
The same measure, in the same setting: next, `CC1(C)[C@@H]2CC[C@]1(C)[C@H](OC(=O)CSC#N)C2`: 66%.
On the same count and under the same terms, next, `NNC(=O)CCc1ccc2ccc3ccccc3c2c1`: 17%; `COc1ccc(/C(C)=N/OC(=O)c2c(-c3ccccc3Cl)noc2C)cc1CN1CCOCC1`: -19%.
Same read-out and setting: then `C=CC(C)(O)CCC1C(=C)C(O)CC2C(C)(C)CCCC12C` (stereo not given), with 20%.
For the molecule `S=C(Nc1ccc(Cl)c(Cl)c1)SCc1ccc2c(c1)OCO2`, the growth inhibition was 99% (active).
For the molecule `COc1cc(C2C3=C(COC3=O)Oc3cc4c(cc32)OCO4)ccc1O` (stereo not given), the growth inhibition was -6%.
As for `S=C(Nc1ccc(Cl)cc1)SC1CCCCC1`, the growth inhibition was 51%.
On the same count and under the same terms, then `COC1=CC(=O)C2C(C1=O)C(c1ccc(Cl)cc1)[C@@H]2C` (stereo not given in full), with 99% (active); and `c1ccc(-c2nc3cccnc3s2)cc1`, with -2%; and `COc1ccc(/C=C2\SC(=S)N(/C=C/c3nc4ccccc4[nH]c3=O)C2=O)cc1OC`, with 43%.
Take `CCCN(CCC)CC(O)c1cc(-c2ccc(Cl)cc2)nc2c(C)c(Cl)ccc12` (stereo not given): the growth inhibition was 98% (active).
Still for that read-out and setting: then `O=C(Nc1ccccc1)OCCc1ccc(Cl)c(Cl)c1`, with 2%.
Consider `CC(O)C(O)C(O)C(/C=N\Nc1ccccc1)=N/Nc1ccccc1` (stereo not given), for which the growth inhibition is 11%.
The same measure, in the same setting: then `C#CCCCc1ccccc1`, with -56%.
Same read-out and setting: then `CC(=O)Cc1ccc[cH-]1.[Fe+2].c1cc[cH-]c1`, with 9%.
Consider `Cc1cc(I)ccc1N`, for which the growth inhibition was 4%.
With `FC(F)(F)c1cc(NC(=S)N2c3ccccc3-n3cccc3C2c2cccnc2)cc(C(F)(F)F)c1` (stereo not given), the growth inhibition was -2%.
On the same count and under the same terms, next, `CC(C)(CN1CCCCC1)C(=O)CC(SCCS(=O)(=O)O)c1ccc(Br)cc1` (stereo not given): 28%; `C[Si](C)(C)CNC(=O)OCc1ccccc1`: 1%.
On the same count and under the same terms, then `CC(C(=O)N1C(=O)N(C(=O)[C@H](C)C(O)c2ccccc2)[C@H](c2ccccc2)[C@H]1c1ccccc1)[C@@H](O)c1ccccc1` (stereo not given in full), with 30%; and `Oc1cccc2c(Cl)ccnc12`, with 99% (active).
The same measure, in the same setting: next, `O=C1C=CC(=C(c2ccccc2)c2ccccc2)c2ccccc21`: -10%.
On to `S=C(S)NN1CCOCC1`, for which the growth inhibition is 39%.
